In PubChem BioAssay:

How the values were obtained:
Experiment in all cases: BK channel mutant inhibitors and activators – cell-based, U2OS BacMam, thallium flux, beta subunits, selectivity assay, profiling panel (AID 1259406);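 active = thallium flux through the channel raised or lowered by more than 3 SD from vehicle-only wells, actives on both sides; inactive = the rest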;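 also: initial slope of Thallos dye fluorescence rise after thallium is added; log ratio against the mean of 0.3% DMSO vehicle wells on the same plate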
F380Y = details: U2OS BacMam BK variants, at 30 µM
F380Y/beta1 = details: U2OS BacMam BK variants, at 30 µM
F380Y/beta2Delta = details: U2OS BacMam BK variants, at 30 µM
F380Y/beta4 = details: U2OS BacMam BK variants, at 30 µM
[1] = molecular target: Calcium-activated potassium channel subunit alpha-1 (Homo sapiens) + Leucine-rich repeat-containing protein 26 (Homo sapiens) (UniProt Q12791+Q2I0M4); details: U2OS BacMam BK variants, F380Y/Slo1WT/gamma1, at 30 µM
Sequence of Calcium-activated potassium channel subunit alpha-1 (Homo sapiens) + Leucine-rich repeat-containing protein 26 (Homo sapiens) (Q2I0M4 whole entry, looked up, one chain of several): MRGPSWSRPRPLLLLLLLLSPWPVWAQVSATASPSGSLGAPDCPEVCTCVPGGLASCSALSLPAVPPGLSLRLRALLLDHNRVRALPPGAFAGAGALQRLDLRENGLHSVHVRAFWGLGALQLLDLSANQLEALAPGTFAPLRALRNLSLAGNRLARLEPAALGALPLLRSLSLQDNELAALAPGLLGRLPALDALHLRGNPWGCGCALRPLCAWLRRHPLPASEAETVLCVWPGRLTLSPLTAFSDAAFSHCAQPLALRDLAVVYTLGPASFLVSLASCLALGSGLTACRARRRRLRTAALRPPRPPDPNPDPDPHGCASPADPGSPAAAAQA

R275C = details: U2OS BacMam BK variants, at 30 µM
R275C/beta1 = details: U2OS BacMam BK variants, at 30 µM
R275C/beta2Delta = details: U2OS BacMam BK variants, at 30 µM
R275C/beta4 = details: U2OS BacMam BK variants, at 30 µM
R275C/Slo1WT/beta2 = details: U2OS BacMam BK variants, at 30 µM

Measured: log fold change Tl+ flux

COc1cc(C(=O)Nc2ccccc2C(=O)NCCc2ccccn2)cc(OC)c1OC
inactive: F380Y 7.8e-05 | F380Y/beta1 0.0128 | F380Y/beta2Delta 0.0219 | F380Y/beta4 0.0635 | [1] 0.037 | R275C 0.0306 | R275C/beta1 0.0367 | R275C/beta2Delta 0.0116 | R275C/beta4 -0.0253 | R275C/Slo1WT/beta2 0.0509

Cc1c(C(=O)CSc2n[nH]c(=O)n2C(C)c2ccccc2)sc2ccc(Cl)cc12 (stereo not given)
inactive: F380Y 0.0243 | F380Y/beta1 0.0267 | F380Y/beta2Delta 0.0136 | F380Y/beta4 -0.00607 | [1] 0.0185 | R275C 0.0226 | R275C/beta1 0.0417 | R275C/beta2Delta 0.0219 | R275C/beta4 0.0303 | R275C/Slo1WT/beta2 -0.0119

Cc1nc(-c2n[nH]c(=S)n2C)cs1
inactive: F380Y -0.0125 | F380Y/beta1 -0.0212 | F380Y/beta2Delta 0.0116 | F380Y/beta4 -0.0241 | [1] 0.0365 | R275C 0.0188 | R275C/beta1 0.00398 | R275C/beta2Delta 0.0232 | R275C/beta4 -0.0295 | R275C/Slo1WT/beta2 -0.00583

O=C(CCN1CCOCC1)Nc1cc(Cl)cc(Cl)c1
inactive: F380Y 0.0457 | F380Y/beta1 0.0335 | F380Y/beta2Delta 0.00661 | F380Y/beta4 0.024 | [1] -0.0241 | R275C 0.0216 | R275C/beta1 0.0618 | R275C/beta2Delta 0.0272 | R275C/beta4 0.0419 | R275C/Slo1WT/beta2 -0.0333

CCOC(=O)CSc1nnc(OCC)n1-c1ccccc1
inactive: F380Y -0.0276 | F380Y/beta1 -0.00436 | F380Y/beta2Delta 0.0123 | F380Y/beta4 -0.00338 | [1] 0.0529 | R275C -0.0234 | R275C/beta1 0.0181 | R275C/beta2Delta -0.0101 | R275C/beta4 -0.0109 | R275C/Slo1WT/beta2 0.0084

Cn1cnc2cccc(F)c2c1=N
inactive: F380Y -0.0259 | F380Y/beta1 0.000586 | F380Y/beta2Delta -0.0156 | F380Y/beta4 0.0474 | [1] 0.038 | R275C 0.0169 | R275C/beta1 0.0241 | R275C/beta2Delta -0.00275 | R275C/beta4 0.00326 | R275C/Slo1WT/beta2 0.0172

Cc1nn(-c2ccccc2)nc1CNC(=O)COc1ccccc1
inactive: F380Y -0.0388 | F380Y/beta1 -0.0688 | F380Y/beta2Delta -0.0499 | F380Y/beta4 -0.0891 | [1] -0.0325 | R275C -0.00552 | R275C/beta1 -0.0187 | R275C/beta2Delta 0.0169 | R275C/beta4 -0.0424 | R275C/Slo1WT/beta2 0.0189
